Test results as given in PubChem BioAssay (NCI).
About 79,000 compounds went through this panel and 15% of them were active in at least one assay; those are over-represented in the sample as a whole. Calls of active or inactive are those of the source. Rule as the data show it: active = growth inhibition above about 70%; inactive = the rest.

Legend:
[1] = NCI Yeast Anticancer Drug Screen. Data for the rad50 strain (AID 155);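 also: 0% = growth of vehicle-only cultures of the same strain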; settings: S. cerevisiae rad50 strain growth inhibition, active compounds read high
Outline: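 Growth of the mutant yeast was measured after compound exposure and referenced to vehicle-treated cultures.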

[2] = NCI Yeast Anticancer Drug Screen. Data for the mec2-1 strain (AID 157); settings: S. cerevisiae mec2-1 strain, active compounds read high
Outline: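 mec2-1 yeast strain, carrying an alteration in DNA damage repair or cell cycle control, was exposed to compounds; growth inhibition was measured relative to vehicle-treated controls.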

[3] = NCI Yeast Anticancer Drug Screen. Data for the sgs1 mgt1 strain (AID 161);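 also: 0% = growth of cultures given vehicle only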; settings: S. cerevisiae sgs1 mgt1 strain, active compounds read high
Outline: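 Compounds are added to genetically altered yeast, and growth is compared with cultures given vehicle alone to give percent inhibition.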

[4] = NCI Yeast Anticancer Drug Screen. Data for the cln2 rad14 strain (AID 165);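 also: 0% = growth equal to vehicle treated cultures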; settings: S. cerevisiae cln2 rad14 strain, active compounds read high
Outline: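 Yeast carrying cln2 and rad14 alterations (cell cycle control and DNA damage repair) were exposed to compounds. Growth inhibition was measured against vehicle-treated controls.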

[5] = NCI Yeast Anticancer Drug Screen. Data for the bub3 strain (AID 167); settings: S. cerevisiae bub3 mutant strain, active compounds read high
Outline: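 Whole-cell yeast assay. The mutant strain was incubated with compounds, and growth inhibition was determined by comparison with vehicle-treated cells.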

[6] = NCI Yeast Anticancer Drug Screen. Data for the mlh1 rad18 strain (AID 175); settings: S. cerevisiae mlh1 rad18 strain growth inhibition, active compounds read high
Outline: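 Growth inhibition of the yeast strain was measured after compound exposure and expressed relative to vehicle-treated controls. The strain carries defined defects in DNA damage repair.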

[7] = at 5.0 µM (retest, dose inferred, filed as 0.5)
[8] = at 50.0 µM (retest, dose inferred, filed as 5.0)

Measured: growth inhibition

CCOC(=O)CC(O)(CCc1ccccc1)c1ccccc1 (stereo not given)
inactive: [1]; [7] -5% | [1]; [8] 6% | [1]; at 50.0 µM 25.4% | [2]; [7] 1% | [2]; [8] 2% | [2]; at 50.0 µM 54.8% | [3]; [7] -14% | [3]; [8] 22% | [3]; at 50.0 µM -2.1% | [4]; [7] -1% | [4]; [8] -14% | [4]; at 50.0 µM -18.2% | [5]; [7] 14% | [5]; [8] 40% | [5]; at 50.0 µM 21.1% | [6]; [7] -1% | [6]; [8] 45% | [6]; at 50.0 µM 9.95%

C=C1CCCCC1C(C(=O)O)(c1ccccc1)c1ccccc1 (stereo not given)
active: [1]; [7] 77% | [1]; [8] 98% | [1]; at 50.0 µM 98.7% | [2]; [7] 71% | [2]; [8] 99% | [2]; at 50.0 µM 99.3% | [3]; [7] 79% | [3]; [8] 99% | [3]; at 50.0 µM 99.3% | [4]; [7] 72% | [4]; [8] 99% | [4]; at 50.0 µM 99.3% | [5]; [8] 99% | [5]; at 50.0 µM 98.2% | [6]; [7] 92% | [6]; [8] 99% | [6]; at 50.0 µM 99.5%
inactive: [5]; [7] 51%

CC1(C)CCN(CCOC(=O)C(c2ccccc2)C2C=CCCC2)C1 (stereo not given)
inactive: [1]; [7] -3% | [1]; [8] 46% | [1]; at 50.0 µM 64.2% | [2]; [7] 25% | [2]; [8] 50% | [2]; at 50.0 µM 56.6% | [3]; [7] 29% | [3]; [8] 69% | [4]; [7] 3% | [4]; [8] 32% | [5]; [7] 4% | [5]; [8] 26% | [5]; at 50.0 µM 69.8% | [6]; [7] 38% | [6]; [8] 65% | [6]; at 50.0 µM 70%
active: [3]; at 50.0 µM 77% | [4]; at 50.0 µM 73.7%

N#CC(C(=O)CCCC(=O)Nc1ccc(Cl)cc1)c1ccccc1Cl (stereo not given)
inactive: [1]; [7] 2% | [1]; [8] 0% | [2]; [7] -1% | [2]; [8] 6% | [3]; [7] 9% | [3]; [8] 4% | [4]; [7] -2% | [4]; [8] 1% | [5]; [7] 1% | [5]; [8] 30% | [6]; [7] -2% | [6]; [8] 4%
active: [1]; at 50.0 µM 96.8% | [2]; at 50.0 µM 98% | [3]; at 50.0 µM 99% | [4]; at 50.0 µM 93.9% | [5]; at 50.0 µM 99% | [6]; at 50.0 µM 96.7%

CC(C)CCCCCCCCCCCCC(=O)NCC(=O)NC1C(O)C(O)C(Nc2ncnc3nc[nH]c23)OC1C(O)CO (stereo not given)
inactive: [1]; [7] 25% | [1]; [8] 53% | [1]; at 50.0 µM 34.5% | [2]; [7] 26% | [2]; [8] 46% | [2]; at 50.0 µM 25.9% | [3]; [7] 7% | [3]; [8] 43% | [3]; at 50.0 µM 52.2% | [4]; [7] 5% | [4]; [8] -14% | [4]; at 50.0 µM 47.9% | [5]; [7] 18% | [5]; [8] 63% | [5]; at 50.0 µM 52.4% | [6]; [7] 44% | [6]; [8] 63% | [6]; at 50.0 µM 53.9%

CC(=O)[O-].[Mn+3].[O-]c1ccc(Cl)cc1C=NCCN=Cc1cc(Cl)ccc1[O-]
active: [1]; [8] 92% | [1]; at 50.0 µM 98.8% | [2]; at 50.0 µM 98.5% | [3]; [8] 87% | [3]; at 50.0 µM 98.6% | [4]; [8] 89% | [4]; at 50.0 µM 89.2% | [5]; [8] 98% | [5]; at 50.0 µM 98.2% | [6]; [8] 93% | [6]; at 50.0 µM 98.6%
inactive: [1]; [7] -2% | [2]; [7] -3% | [2]; [8] 66% | [3]; [7] 6% | [4]; [7] 8% | [5]; [7] 16% | [6]; [7] -1%

O=C(O)c1ccccc1C(c1ccccc1)c1ccccc1
inactive: [1]; [7] 15% | [1]; [8] 62% | [1]; at 50.0 µM 44.4% | [2]; [7] -8% | [2]; [8] 44% | [2]; at 50.0 µM 65.2% | [3]; [7] 26% | [4]; [7] 13% | [5]; [7] 25% | [6]; [7] 6% | [6]; at 50.0 µM 67%
active: [3]; [8] 71% | [3]; at 50.0 µM 85.8% | [4]; [8] 84% | [4]; at 50.0 µM 74.3% | [5]; [8] 79% | [5]; at 50.0 µM 75.3% | [6]; [8] 84%

C=C1CC2(OC1=O)C(=O)N(C)c1ccccc12 (stereo not given)
active: [1]; at 50.0 µM 84.5% | [2]; at 50.0 µM 87.5% | [3]; at 50.0 µM 82.6% | [5]; [8] 73% | [5]; at 50.0 µM 88.2% | [6]; [8] 71% | [6]; at 50.0 µM 91.7%
inactive: [1]; [7] -118% | [1]; [8] 63% | [2]; [7] -31% | [2]; [8] 52% | [3]; [7] -38% | [3]; [8] 67% | [4]; [7] -49% | [4]; [8] 22% | [4]; at 50.0 µM 15% | [5]; [7] -47% | [6]; [7] -111%

CC[n+]1c(/C=C/c2ccc(N(C)C)cc2)ccc2ccccc21
inactive: [1]; [7] -5% | [2]; [7] 23% | [3]; [7] -2% | [4]; [7] -5% | [5]; [7] 1% | [6]; [7] 13%
active: [1]; [8] 99% | [1]; at 50.0 µM 99% | [2]; [8] 99% | [2]; at 50.0 µM 99.2% | [3]; [8] 99% | [3]; at 50.0 µM 98% | [4]; [8] 98% | [4]; at 50.0 µM 99% | [5]; [8] 99% | [5]; at 50.0 µM 98.8% | [6]; [8] 99% | [6]; at 50.0 µM 98.5%

CN(C)CCCN1c2ccc3ccccc3c2Sc2cccc(Cl)c21
inactive: [1]; [7] 7% | [2]; [7] 19% | [3]; [7] -1% | [4]; [7] 2% | [5]; [7] 17% | [5]; at 50.0 µM 8.95% | [6]; [7] 25%
active: [1]; [8] 99% | [1]; at 50.0 µM 98.3% | [2]; [8] 99% | [2]; at 50.0 µM 97.3% | [3]; [8] 99% | [3]; at 50.0 µM 97.9% | [4]; [8] 99% | [4]; at 50.0 µM 96% | [5]; [8] 99% | [6]; [8] 99% | [6]; at 50.0 µM 98.2%
